The test system of assay [1] is Wnt5a (protein binding on small-molecule microarray). In words: Wnt5a binders on small-molecule microarray, primary screen, biophysical, 635/667 nm fluorescence (AID 1142).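 Also: fluorescence read at 667 nm with signal to noise per printed feature.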 The settings on record: 635 nm fluorescence, higher = more signal.
Assay [2] can be described thus: cell viability in Huh7 cells, primary screen, cytotoxicity control for HCV replication inhibitor project, CellTiter-Glo luminescence, basal, 48 h (AID 1143).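 Also: Huh7 hepatoma cells carrying a hepatitis C replication reporter with no stimulus; test concentration not given here.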 The settings on record: Huh7 HCV replicon, higher = more signal, called active from +8 up or from −8 down.
Assay [3] is described as follows: P. aeruginosa biofilm formation inhibitors, primary screen, PAO1 strain, BacTiter-Glo luminescence, LB-PBS (AID 1144). Particulars: 12 h, higher = more signal.
The nature of assay [4]: CREB reporter modulators without forskolin, primary screen, cell-based, PC12, CRE-LacZ reporter, unstimulated (AID 1145). Particulars: no forskolin, luminescence, 4.5 h, higher = more signal, called active from +8 up or from −8 down.
Assay [5] can be described thus: CREB reporter modulators under forskolin, primary screen, cell-based, PC12, CRE-LacZ reporter, forskolin-stimulated (AID 1146).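 Also: PC12 cells with 6xCRE LacZ reporter stimulated by forskolin 10 µM; beta-galactosidase reporter signal reflecting CREB driven transcription.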 Particulars: luminescence, 4.5 h, higher = more signal, called active from +8 up or from −8 down.
For assay [6], the target named is Streptavidin (Streptomyces avidinii) (UniProt P22629). Put plainly: streptavidin binders on small-molecule microarray, primary screen, artefact control for SMM compound annotation, biophysical, 635/667 nm fluorescence (AID 1147).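 Also: signal reflects streptavidin binding to arrayed compounds as a control protein.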 Particulars: streptavidin binding, higher = more signal.
Assay [7] can be described thus: small-molecule binders of probe aInhba, primary screen, biochemical, small-molecule microarray, 635/667 nm fluorescence (AID 1148).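 Also: score merges 667nm spot fluorescence with signal-to-noise for antibody binding to printed compounds.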 The settings on record: higher = more signal.
Assay [8] addresses Torsin-1A (Homo sapiens) (UniProt O14656). Put plainly: torsin A binders from cell lysate, primary screen, small-molecule microarray, wild-type, 635/667 nm (AID 1149). Particulars: COS7 hTOR1A-WT lysate, 635 nm fluorescence, higher = more signal.
Assay [9] has the same target. In words: small-molecule binders of mutant TOR1A in lysate, primary screen, cell lysate, small-molecule microarray, COS7 lysate, 635/667 nm fluorescence (AID 1150).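 Also: score pools 667 nm emission and signal to noise measuring lysate protein binding.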 The settings on record: COS7 hTOR1A mutant lysate, 635 nm fluorescence, higher = more signal.
Assay [10] has as its system Sonic hedgehog protein (Shh). Put plainly: small-molecule binders of Shh protein, primary screen, biochemical, small-molecule microarray, 635/667 nm fluorescence (AID 1151).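 Also: Shh protein binding to compounds spotted on small-molecule microarray slides; score combines spot fluorescence intensity with signal-to-noise across triplicate slides.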 Particulars: small-molecule microarray binding, 635 nm fluorescence; higher = more signal.
Assay [11] can be described thus: E. coli DRC41 culture turbidity changes, primary screen, E. coli filamentation inducer project, strain DRC41, OD650, 48 h (AID 1152).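 Also: E. coli MC1000 strain DRC41 lacking acrAB efflux pump and sulA.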 Particulars: E. coli DRC41 (acrAB sulA), higher = more signal, called active from +8 up or from −8 down.
A short description of assay [12]: small-molecule binders of probe aLefty1, primary screen, biochemical, small-molecule microarray, 635/667 nm fluorescence (AID 1153).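 Also: score merges spot fluorescence with signal-to-noise ratio from the scanned slide images.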 Particulars: higher = more signal.
The nature of assay [13]: PSAC antagonists in infected red cells, primary screen, cell-based, P. falciparum Indochina, OD700, 1 h (AID 1154). The settings on record: P. falciparum Indochina infected RBC osmotic lysis, higher = more signal, called active from +8 up or from −8 down.
The nature of assay [14]: PSAC antagonists in infected red cells, primary screen, cell-based, P. falciparum Indochina, OD700, 2 h (AID 1155).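 Also: lysis reports solute entry through the parasite surface anion channel PSAC; channel blockers reduce lysis of infected cells.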 The settings on record: P. falciparum Indochina infected erythrocytes, osmotic lysis OD700; higher = more signal, called active from +8 up or from −8 down.
The nature of assay [15]: osmotic lysis modulators in infected erythrocytes, primary screen, PSAC antagonist project, cell-based, P. falciparum Indochina, OD700, 3 h (AID 1156). Particulars: higher = more signal, called active from +8 up or from −8 down.
The nature of assay [16]: PSAC antagonists in infected red cells, primary screen, cell-based, P. falciparum Indochina, OD700, 18 h (AID 1157). Particulars: P. falciparum Indochina infected erythrocytes, osmotic lysis OD700, 18 h; higher = more signal, called active from +8 up or from −8 down.
A short description of assay [17]: modulators of S6 phosphorylation in cells, primary screen, cell-based, A549, cytoblot, luminescence, serum-stimulated (AID 1158).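 Also: serum-stimulated A549 lung adenocarcinoma cells; signal is phosphorylated S6 detected by cytoblot immunostaining with HRP secondary.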 Particulars: A549 phospho-S6 cytoblot, 5 h, higher = more signal.
For assay [18], the target named is NADPH oxidase 2 (Homo sapiens) (UniProt P04839). Put plainly: NOX2-dependent H2O2 signal modulators, primary screen, NOX inhibitor project, cell-based, HEK293-NOX2, PMA-stimulated, Amplex Red fluorescence (AID 1159). Also: test concentration not given here. Particulars: 45 min, higher = more signal, called active from +8 up or from −8 down.
Assay [19] has as its target NADPH oxidase 4 (Homo sapiens) (UniProt Q9NPH5). Put plainly: NOX4-dependent H2O2 signal modulators, primary screen, NOX inhibitor project, cell-based, HEK293-NOX4, tetracycline-induced, Amplex Red fluorescence (AID 1160). The settings on record: 45 min, higher = more signal, called active from +8 up or from −8 down.
For assay [20], the target named is NADPH oxidase 5 (Homo sapiens) (UniProt Q96PH1). In words: NOX5-dependent H2O2 signal modulators, primary screen, NOX inhibitor project, cell-based, HEK293-NOX5, Amplex Red fluorescence (AID 1161). Particulars: HEK293-NOX5, ionomycin, 45 min, higher = more signal.

Activity calls are given as the source filed them. Unless noted, no rule for the calls is given here.

The values below come from PubChem BioAssay.

Sequence of NADPH oxidase 5 (Homo sapiens) (Q96PH1 whole entry, looked up): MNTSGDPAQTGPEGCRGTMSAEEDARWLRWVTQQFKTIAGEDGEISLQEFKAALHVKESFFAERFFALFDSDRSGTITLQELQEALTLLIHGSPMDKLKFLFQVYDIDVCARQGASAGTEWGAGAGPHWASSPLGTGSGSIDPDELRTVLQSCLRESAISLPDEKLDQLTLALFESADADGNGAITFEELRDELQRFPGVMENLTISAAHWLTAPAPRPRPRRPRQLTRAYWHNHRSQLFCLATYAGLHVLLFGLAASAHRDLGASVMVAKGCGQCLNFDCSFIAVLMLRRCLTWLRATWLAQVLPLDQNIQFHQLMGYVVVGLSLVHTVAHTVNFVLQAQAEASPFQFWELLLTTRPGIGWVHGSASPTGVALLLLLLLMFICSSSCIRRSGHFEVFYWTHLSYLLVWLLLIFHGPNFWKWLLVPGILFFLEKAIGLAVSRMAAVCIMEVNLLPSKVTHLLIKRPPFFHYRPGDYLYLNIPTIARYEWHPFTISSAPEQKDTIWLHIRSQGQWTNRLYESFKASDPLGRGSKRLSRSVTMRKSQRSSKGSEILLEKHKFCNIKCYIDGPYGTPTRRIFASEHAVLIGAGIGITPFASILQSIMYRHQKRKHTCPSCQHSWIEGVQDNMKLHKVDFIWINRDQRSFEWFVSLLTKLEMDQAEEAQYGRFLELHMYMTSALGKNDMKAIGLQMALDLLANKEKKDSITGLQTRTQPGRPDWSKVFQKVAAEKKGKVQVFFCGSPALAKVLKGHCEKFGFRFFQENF
Sequence of Torsin-1A (Homo sapiens) (O14656 whole entry, looked up): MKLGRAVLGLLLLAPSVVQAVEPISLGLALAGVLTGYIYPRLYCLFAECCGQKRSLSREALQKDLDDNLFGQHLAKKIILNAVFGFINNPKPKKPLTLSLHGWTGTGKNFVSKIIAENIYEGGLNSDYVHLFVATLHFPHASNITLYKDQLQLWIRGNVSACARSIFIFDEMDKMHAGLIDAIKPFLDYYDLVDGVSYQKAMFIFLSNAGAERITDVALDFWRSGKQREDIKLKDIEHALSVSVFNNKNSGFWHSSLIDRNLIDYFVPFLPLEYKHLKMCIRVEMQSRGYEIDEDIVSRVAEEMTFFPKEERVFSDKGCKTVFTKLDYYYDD
Sequence of NADPH oxidase 4 (Homo sapiens) (Q9NPH5 whole entry, looked up): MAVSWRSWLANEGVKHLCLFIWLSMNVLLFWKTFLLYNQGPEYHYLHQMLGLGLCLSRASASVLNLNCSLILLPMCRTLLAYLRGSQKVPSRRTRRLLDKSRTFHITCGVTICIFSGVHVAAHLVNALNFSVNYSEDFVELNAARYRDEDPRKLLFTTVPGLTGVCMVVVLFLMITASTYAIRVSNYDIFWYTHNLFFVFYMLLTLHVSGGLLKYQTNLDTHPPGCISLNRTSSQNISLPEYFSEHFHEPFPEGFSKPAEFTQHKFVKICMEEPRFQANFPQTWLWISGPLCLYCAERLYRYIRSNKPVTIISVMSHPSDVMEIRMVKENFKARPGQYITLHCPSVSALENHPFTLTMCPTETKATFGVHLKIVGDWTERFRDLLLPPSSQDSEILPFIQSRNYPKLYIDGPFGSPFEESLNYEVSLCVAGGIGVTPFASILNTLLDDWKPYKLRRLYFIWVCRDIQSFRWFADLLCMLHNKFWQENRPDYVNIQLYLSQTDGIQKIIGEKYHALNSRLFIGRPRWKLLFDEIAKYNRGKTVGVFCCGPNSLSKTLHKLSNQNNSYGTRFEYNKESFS
Sequence of Streptavidin (Streptomyces avidinii) (P22629 whole entry, looked up): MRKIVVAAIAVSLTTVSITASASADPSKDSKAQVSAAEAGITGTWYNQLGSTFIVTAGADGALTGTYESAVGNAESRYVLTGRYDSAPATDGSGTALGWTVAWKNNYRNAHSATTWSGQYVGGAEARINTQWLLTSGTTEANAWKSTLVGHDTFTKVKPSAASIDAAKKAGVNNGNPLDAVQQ
Sequence of NADPH oxidase 2 (Homo sapiens) (P04839 whole entry, looked up): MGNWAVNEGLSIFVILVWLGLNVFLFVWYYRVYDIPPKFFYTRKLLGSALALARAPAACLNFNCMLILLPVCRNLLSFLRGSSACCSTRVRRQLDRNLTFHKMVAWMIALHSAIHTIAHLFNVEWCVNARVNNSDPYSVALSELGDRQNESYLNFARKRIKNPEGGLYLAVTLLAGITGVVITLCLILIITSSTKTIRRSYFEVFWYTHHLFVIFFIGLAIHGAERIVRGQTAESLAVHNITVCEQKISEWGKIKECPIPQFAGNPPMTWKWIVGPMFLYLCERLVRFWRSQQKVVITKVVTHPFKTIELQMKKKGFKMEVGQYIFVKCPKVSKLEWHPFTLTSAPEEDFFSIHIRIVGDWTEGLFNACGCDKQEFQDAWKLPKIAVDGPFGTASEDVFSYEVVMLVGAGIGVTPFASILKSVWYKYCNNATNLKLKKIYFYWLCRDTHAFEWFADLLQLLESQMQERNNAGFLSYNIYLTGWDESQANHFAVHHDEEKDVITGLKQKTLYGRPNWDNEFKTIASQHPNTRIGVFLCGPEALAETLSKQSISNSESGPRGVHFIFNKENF

`CC1=C2[C@@H](CCc3ccccc3)OB(O)C[C@@H]2[C@@H]2C(=O)N(Cc3ccccc3)C(=O)[C@@H]2C1`: the composite z-score in assay [1] was 0.0023; in [6], -0.189; in assay [7], -0.285; with Torsin-1A (Homo sapiens) [8], 0.572; with Torsin-1A (Homo sapiens) [9], 0.333; in assay [10] it was 0.792. Also, in assay [12], the composite z-score was -0.301. Also, the z-score is -0.23 (inactive) in [2]; 0.615 (inactive) in assay [3]; 0.39 (inactive) in assay [4]; -0.138 (inactive) in assay [5]; -0.42 (inactive) in [11]; 11.8 (active) in [13]. The z-score in assay [14] is 1.28 (inactive); in assay [15] it was -0.633 (inactive); in assay [16] it was 0.55 (inactive); in assay [17], 0.433; in [18], -0.0748 (inactive); in [19] it was 0.167 (inactive). For the same molecule, the z-score in assay [20] is 0.587.

`O[C@@H](Cc1ccccc1)[C@@H](/C=C/C1CC1)N(CC#Cc1ccccc1)Cc1ccccc1Br`: the composite z-score was -1.03 in assay [1]; -0.5 in assay [6]; -0.183 in assay [7]; -0.802 in the assay with Torsin-1A (Homo sapiens) [8]; -0.744 with Torsin-1A (Homo sapiens) [9]; -1.5 in assay [10]. Also, the composite z-score in assay [12] turned out to be 0.187. The z-score in [2] was -1.72 (inactive); in [3] it was 0.357 (inactive); in assay [4], 2.41 (inactive); in assay [5] it was 0.21 (inactive); in assay [11] it was 0.241 (inactive); in [13], 2.05 (inactive). Moreover, the z-score in [14] was 1.37 (inactive); in assay [15], 0.108 (inactive); in assay [16], 0.475 (inactive); in [17], 0.131; in assay [18], -0.612 (inactive); in assay [19] it was 0.221 (inactive). The z-score in assay [20] was -0.586.

Regarding `CC(c1ccccc1)C(O)C1C=CC2C(=O)N(C)C(=O)C2N1Nc1ccccc1` (stereo not given), the composite z-score in assay [1] is 0.462; in assay [6] it was 1.62; in [7], 0.562; with Torsin-1A (Homo sapiens) [8], 0.112; with Torsin-1A (Homo sapiens) [9], 0.299; in assay [10] it was -0.353. Further, the composite z-score in assay [12] was found to be 0.146. The z-score was 0.481 (inactive) in assay [2]; -0.0225 (inactive) in assay [3]; 0.0535 (inactive) in [4]; -0.0744 (inactive) in assay [5]; -1.14 (inactive) in assay [11]; 0.627 (inactive) in assay [13]. Besides, the z-score is 0.782 (inactive) in assay [14]; -0.0204 (inactive) in assay [15]; 0.999 (inactive) in assay [16]; -0.945 in assay [17]; -1.51 (inactive) in assay [18]; -3.77 (inactive) in [19]. In assay [20], the z-score is -3.26.

Consider `C=C(C(=O)CC[C@H](OC(=O)c1ccccc1-c1ccccc1C(=O)O)c1cccc(OCCO)c1)C(C)C`, for which the composite z-score in [1] was -0.103; in [6] it was -0.186; in assay [7], -0.0719; with Torsin-1A (Homo sapiens) [8] it was -0.492; with Torsin-1A (Homo sapiens) [9] it was -0.0541; in assay [10] it was 0.432. In addition, the composite z-score in [12] was -0.328. The z-score in [2] is -0.208 (inactive); in [3], -0.125 (inactive); in [4], 0.102 (inactive); in assay [5], 3.19 (inactive); in [11] it was -0.567 (inactive); in assay [13] it was 4.87 (inactive). Also, the z-score in assay [14] is 0.857 (inactive); in assay [15], 2.06 (inactive); in assay [16], 0.503 (inactive); in assay [17], 0.0988; in assay [18], 1.49 (inactive); in [19], 0.361 (inactive). Moreover, the z-score in assay [20] is -1.48.

As to `CC#CCO[Si](C#Cc1ccccc1)(C(C)C)C(C)C`, the composite z-score in assay [1] is -0.254; in [6], -1.07; in assay [7], -0.106; in the assay with Torsin-1A (Homo sapiens) [8], -1.43; in the assay with Torsin-1A (Homo sapiens) [9], -0.811; in assay [10] it was 0.12. In addition, the composite z-score in [12] was -0.193. Besides, the z-score in assay [2] was -1.35 (inactive); in assay [3], 0.687 (inactive); in [4], -0.985 (inactive); in [5], 0.852 (inactive); in [11] it was -0.112 (inactive); in assay [13], 0.175 (inactive). Also, the z-score in assay [14] was -0.286 (inactive); in assay [15] it was -0.975 (inactive); in assay [16], -0.4 (inactive); in [17] it was -1.16; in assay [18], -2.19 (inactive); in assay [19] it was -0.176 (inactive). For the same molecule, in [20], the z-score is -0.624.
